“And” between values parts separate entries of the source, which are not always exact repeats. Equal values may be shown once. Inconclusive results are not listed. Entries that show only a call come without a potency. Some compounds were tested as several samples or in several runs, with calls that do not always agree. The source made the active and inactive calls. The call rests on the fitted dose curve; in most records, active means well fitted curve in the direction sought with a large enough effect in the repeat runs; inconclusive means weak or mixed curves; inactive means no such curve, though single readings can be large; an effect the other way counts as inactive or inconclusive.
Potency means the concentration at half of the fitted maximal effect.

The nature of the first experiment: qHTS assay to identify small molecule antagonists of the thyroid receptor (TR) signaling pathway - cell viability counter screen (AID 743064). Further: nearly all actives have a fitted effect of over 50% in size. The following applies: GH3.TRE-Luc viability, CellTiter-Fluor, 24 h; series mostly up to 70.3 µM. Put shortly:
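Fluorescence from CellTiter-Fluor, added after 23.5 h exposure at 37 °C, reported viability of GH3.TRE-Luc cells co-treated with compound and 1 nM T3. Measured in the same wells as the luciferase TR readout.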
(Quantitative high-throughput screening tests each substance at several concentrations.)
Take `C[C@](N)(Cc1ccc(O)c(O)c1)C(=O)O`: the Potency entry is “inactive”.

For the molecule `O=c1[nH]cc(F)c(=O)[nH]1`, the Potency is 20.1 µM (active).

In the case of `O=CC(=O)c1ccccc1`, the Potency entry is “inactive”.

On to `CC(=O)C(=O)O`, for which the Potency entry was “inactive”.

Turning to `Oc1ccccc1`, the Potency result is “inactive”.

In the case of `CC(=O)Nc1c(I)c(NC(C)=O)c(I)c(C(=O)O)c1I`, the Potency entry was “inactive”.

On to `CC(C)c1c(C(=O)Nc2ccccc2)c(-c2ccccc2)c(-c2ccc(F)cc2)n1CC[C@@H](O)C[C@@H](O)CC(=O)O`, for which the Potency entry was “inactive and 57.1 µM (active)”.

As for `C=CCc1ccc(O)c(OC)c1`, the Potency result was “inactive”.

`COc1cccc(O)c1O`: the Potency entry was “inactive”.

A short description of another experiment: qHTS assay to identify small molecule antagonists of the thyroid receptor (TR) signaling pathway (AID 743065). Further: nearly all actives have a fitted effect of over 55% in size. The following applies: GH3.TRE-Luc, T3-stimulated luciferase inhibition, 23.5 h; series mostly up to 70.3 µM. Put shortly: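 GH3.TRE-Luc rat pituitary cells carrying two TR response elements driving luciferase were plated for 4 h, given compound plus 1 nM T3 (final), and incubated 23.5 h at 37 C. ONE-Glo luminescence measured reporter inhibition; CellTiter-Fluor fluorescence tracked cytotoxicity.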
Take `CC(C)NCC(O)c1ccc(O)c(O)c1` (configuration not stated): the Potency entry was “inactive”.

Turning to `O=C1OC2(c3ccccc31)c1cc(Br)c(O)c(Br)c1Oc1c2cc(Br)c(O)c1Br`, the Potency entry was “inactive”.

For `CCCCC1(COC(=O)CCC(=O)O)C(=O)N(c2ccccc2)N(c2ccccc2)C1=O`, the Potency result is “inactive”.

Consider `O=S1(=O)OC(c2ccc(O)cc2)(c2ccc(O)cc2)c2ccccc21`, for which the Potency entry is “inactive”.

As to `CCCCCCCC(=O)OCC(COC(=O)CCCCCCC)OC(=O)CCCCCCC`, the Potency entry was “inactive”.

As to `CCN(CC)C(=O)c1cccc(C)c1`, the Potency entry was “inactive”.

`NS(=O)(=O)c1cc2c(cc1Cl)NCNS2(=O)=O`: the Potency result was “inactive”.

On to `C=C(C)C(=O)OCC(C)O` (configuration not stated), for which the Potency entry was “inactive”.

For `Cc1ncc([N+](=O)[O-])n1C`, the Potency entry is “inactive”.

For `CN(N=O)C(=O)N[C@@H]1[C@@H](O)[C@H](O)[C@@H](CO)O[C@@H]1O`, the Potency result is “inactive”.

Regarding `CN(C)C(=O)Nc1ccc(Cl)c(Cl)c1`, the Potency result was “inactive”.

As for `Cc1cccc(C)c1`, the Potency result is “inactive”.

For the molecule `O=C(Nc1ncc([N+](=O)[O-])s1)c1cccs1`, the Potency is 21.1 µM (active).
